Results reported in PubChem BioAssay (NCI).
The panel holds about 83,000 compounds, 20% with a hit somewhere; the sample as a whole holds those more often.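 Treatment: one concentration, 48 hours, 96-well format. Scoring: percent growth, with anything below 10 considered active.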 Values without a mark were called inactive. Calls of active or inactive are those of the source.

Tested on: SK-MEL-5 melanoma
Assay: NCI-60 one-dose screen, 48 h (100 = growth as untreated, 0 = no growth, -100 = all killed)
Conditions: 10 µM unless noted

Row | Structure (SMILES) | growth
1 | CSc1nnc(-c2cc3c([nH]c4ccccc43)c(-c3cccc(O)c3)n2)n1-c1ccccc1 | 19.9%
2 | Nc1cc(C(=O)NC[C@H]2CN(c3ccc(N4CCC(C(=O)O)CC4)cc3)C(=O)O2)ccc1Cl | 103%
3 | CC(C)(Sc1cc(C(C)(C)C)c(OC(=O)CCCC(=O)O)c(C(C)(C)C)c1)Sc1cc(C(C)(C)C)c(OC(=O)CCCC(=O)O)c(C(C)(C)C)c1 | -3.74% (active)
4 | C=CCn1c(SCC(=O)Nc2ccc(C(=O)/C=C/c3ccc(Cl)cc3)cc2)nnc1-c1ccc(Br)cc1 | 82.7%
5 | CCOC(=O)c1nn(-c2ccc(S(N)(=O)=O)cc2)c2nc(C)cc(=O)n12 | 106%
6 | CN(C)CCNC(=O)c1cc2c3cc(Cl)ccc3[nH]c2c2ncccc12 | -38.8% (active)
7 | COc1ccccc1NC(=O)N=Nc1c(O)[nH]c2ccccc12 | 94.1%
8 | CC(=O)N1N=C(c2ccc(C(F)(F)F)c(F)c2)CC1c1[nH]c(C)c(C(=O)NCC(F)(F)F)c1C (stereo not given) | 81.7%
9 | O=C(/C=C(/C=C/c1ccc2[nH]ccc2c1)OB(F)F)/C=C/c1ccc2[nH]ccc2c1 | 12.2%
10 | CCOC(=O)c1cc2c(n1Cc1cc(OC)c(OC)c(OC)c1)-c1nc(N)sc1CCC2 | 19.6%
11 | N#Cc1ccc(O)c(C2=NCC(c3ccccc3)O2)c1 (stereo not given) | 39.1%
12 | CC(=O)c1c(C)nc(SCC(=O)Nc2cccc(O)c2)n1-c1ccc(Cl)cc1 | 93.2%
13 | O=C(Nc1cccc2ccccc12)NC1CC1 | 103%
14 | CCOC(=O)c1c2c(n3cccc(F)c13)C(=O)c1ncccc1C2=O | -23% (active)
15 | O=c1c2ccccc2n2cnc3ccc(Cl)c1c32 | 77%
16 | CC(C)c1ccc(-n2c(=S)[nH]c3sc4cc(O)ccc4c3c2=O)cc1 | 98.6%
17 | N#Cc1c(-c2ccccc2)cc(-c2ccccc2)n(CCCC(=O)Nc2ccccc2N)c1=O | 48.4%
18 | COc1cc2c(cc1OCCCN1CCN(CCCOc3cc4c(cc3OC)C(=O)N3CCC[C@H]3C=N4)CC1)C=CC(C)(C)O2 | -100% (active)
19 | CCC(C(=O)[C@@H](C)[C@@H](O)[C@H](C)[C@@H]1O[C@@H]([C@@H](CC)C(=O)ONC(=O)c2ccccc2)CC[C@@H]1C)[C@H]1O[C@]2(C=CC(=O)[C@]3(CC[C@@](C)([C@H]4CC[C@](O)(CC)[C@H](C)O4)O3)O2)[C@H](C)C[C@@H]1C (stereo not given in full) | -73.9% (active)
20 | CN1C(=O)/C(=C\c2nc([P+](c3ccccc3)(c3ccccc3)c3ccccc3)c(N3CCOCC3)o2)SC1=S | 78.4%

Row | Structure (SMILES) | growth
21 | COc1ccc(/C=C/C(=O)c2cccc(OCCCCOc3cccc(C(=O)/C=C/c4ccc(OC)c(OC)c4)c3)c2)cc1OC | 9.83% (active)
22 | O=S(=O)(Nc1cc(Cl)ccc1Cl)c1ccc(-c2cnc(C3CC3)o2)cc1 | 31.1%
23 | C=C1C(=O)O[C@H]2[C@H]1CC/C(COC(=O)c1cc3ccccc3s1)=C\CC[C@@]1(C)O[C@@H]21 | -93.8% (active)
24 | N=C(N)c1ccc(-c2ccc(-c3ccccc3)o2)cc1 | -80.6% (active)
25 | c1cnc2c(-c3nc4ccc5[nH]ncc5c4c4c3CCCC4)c[nH]c2c1 | 56.4%
26 | Cc1nc2sc(C(=O)Nc3cccc(Br)c3)c(N)c2cc1C(O)c1ccccc1 (stereo not given) | 17.9%
27 | Cn1ccnc1C(=O)/C=C/c1ccc(CC(=O)Nc2cc(C(F)(F)F)cc(C(F)(F)F)c2)cc1 | 76.5%
28 | C=C1C(=O)O[C@H]2[C@H]1CC/C(Cn1cc(-c3ccccc3)nn1)=C\CC[C@@]1(C)O[C@@H]21 | 21%
29 | Oc1c(I)cc(I)cc1CNCc1ccccn1 | 37.3%
30 | CCOC(=O)c1cc2c(n1C)-c1nc(NC(C)=O)sc1CCC2 | 80.4%
31 | COc1c(C(=O)Nc2ccc(C)c(Br)c2)ccc2ccccc12 | 98.3%
32 | O=C(Nc1ccc(Oc2cccc(F)c2)c(Cl)c1)c1cccnc1 | -24% (active)
33 | COC12C=C/C(=C(/C(=O)OCc3ccncn3)C(=O)CCCCCCCCC3(OC)C=C/C(=C(/C(=O)OCc4ccncn4)C(=O)CCCCCCCC1)O3)O2 | -88.1% (active)
34 | COC1=CC(c2ccc[nH]2)=N/C1=C\c1[nH]c(C)c(C(=O)OC(C)C)c1C | -99.5% (active)
35 | O=C(Nc1cccc(Cl)c1)Nc1cccc(Cn2c(=O)[nH]c3ccc(Oc4ncccn4)cc3c2=O)c1 | 25.5%
36 | Cc1ccc(C)n1-c1ccccc1-n1c(C)ccc1C | 104%
37 | COc1ccc(/C=C/C(=O)c2ccc(Nc3ccnc4cc(Cl)ccc34)cc2)cc1 | 67.8%
38 | CCN(CC)c1ccc(\C=N/N=C(N)/C(N)=N\N=C/c2ccc(N(CC)CC)cc2)cc1 | 97.1%
39 | O=[N+]([O-])c1cccc(-c2nc3cc4nc5ccccc5[nH]c4cc3n2)c1 | 96.4%
40 | COc1ccc(/C=C(\C#N)n2nnc3cc(Cl)ccc32)cc1 | -17.5% (active)
